# Only a selection was taken, and hits are over-represented in it overall.
# Cruzain noTriton – qHTS Assay for Promiscuous and Specific Inhibitors of Cruzain (without detergent); purified cruzain, Z-FR-AMC fluorescence, no detergent; Potency, µM, without a hit: max response, negative = inhibition, hits mostly inhibitors; hit rate 2.3% among 200,000; AID 1476, 2009;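 also: plate controls were enzyme without inhibitor for no effect and buffer without enzyme for full effect; nearly all actives have a fitted effect of over 40% in size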
# Target sequence (P25779 123-467 limits assumed): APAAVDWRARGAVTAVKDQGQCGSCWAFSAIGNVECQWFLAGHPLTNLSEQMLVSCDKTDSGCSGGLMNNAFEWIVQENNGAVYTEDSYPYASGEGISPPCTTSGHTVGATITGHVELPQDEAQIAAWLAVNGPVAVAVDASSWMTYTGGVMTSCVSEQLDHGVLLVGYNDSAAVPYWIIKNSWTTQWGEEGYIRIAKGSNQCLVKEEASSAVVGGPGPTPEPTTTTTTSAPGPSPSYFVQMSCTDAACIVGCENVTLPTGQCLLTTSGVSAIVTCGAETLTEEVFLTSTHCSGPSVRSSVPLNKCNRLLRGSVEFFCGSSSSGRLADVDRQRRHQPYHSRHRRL
#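 Purified cruzain at 1.5 nM, pre-incubated 15 min with compound at room temperature in 100 mM sodium acetate pH 5.5, 5 mM DTT, 0.00005% Triton X-100. Reaction started with 2 uM Z-FR-AMC; AMC fluorescence increase over 60 s gives rate.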
# NS1 function inh – qHTS Assay for Inhibitors of Influenza NS1 Protein Function. AID 2326, 2010. hit rate 0.4% among 270,000. Potency, µM (top dose mostly 46.1 µM), without a hit: top-dose activity, positive = more growth; calls by dose curve; also: actives are rising curves; nearly all actives have a fitted effect of over 50% in size
#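 In this qHTS, NS1 from influenza A is expressed in budding yeast, where it slows growth. Cells are switched from glucose to 2% galactose medium (pH 6.0, -URA), treated with compound, and growth recovery is read at OD600.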
# Cruzain inh Det – qHTS Assay for Promiscuous and Specific Inhibitors of Cruzain (with detergent). hit rate 0.43% among 200,000. AID 1478, 2009. Potency, µM, inactives show max response, negative = inhibition, usual class: inhibitors. purified cruzain, Z-FR-AMC fluorescence, 0.01% Triton. Cruzipain (Trypanosoma cruzi), P25779;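 also: plate controls were neutral wells for no effect and buffer without enzyme for full effect; nearly all actives have a fitted effect of over 40% in size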
#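 Purified cruzain (1.5 nM final) was preincubated with compounds for 15 min at room temperature in 100 mM sodium acetate pH 5.5, 5 mM DTT, 0.01% Triton X-100. Reaction started with 2 uM Z-FR-AMC; AMC fluorescence change over 60 s gave activity.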
# Numbers without * were called inactive; u = inconclusive; x = no result given. Unless noted, calls follow the shape of the dose curve; as a rule, active = well fitted curve in the direction sought with a large enough effect; inconclusive = small, poorly fitted or top-dose-only effect, or another doubt; inactive = no such curve, though single readings can be large; an effect the other way counts as inactive or inconclusive. Potency is read from the fitted curve at half-maximal effect.
SMILES,Cruzain noTriton,NS1 function inh,Cruzain inh Det
O=C(O)c1cccc(-c2ccc3c(c2)OCO3)c1,x,-66%,x
CCc1ccc2oc(-c3cc(N=Cc4cccc(OC)c4O)ccc3O)nc2c1,16µM*,1%,-10%
COc1cc(C(=O)Nc2nonc2-c2ccc(C)c(C)c2)cc(OC)c1OC,-7%,x,-4%
NC(=O)NC(=O)[C@H]1CCCC[C@@H]1C(=O)O,6%,4%,3%
CC(CNC(=O)c1ccc(Cn2c(=O)c3cccn3c3cccnc32)cc1)c1ccccc1 (stereo not given),3%,x,0%
COP(=O)(OC)c1nc(-c2cccc3ccccc23)oc1NCCc1ccccc1,u,0%,25µM*
Cc1ccc(C)c(NC(=O)c2cc(=O)c3cc(C)cc(C)c3o2)c1,10%,x,-1%
O=C(O)c1c(Cl)c(Cl)c(Cl)c(Cl)c1-c1c2cc(I)c(=O)c(I)c-2oc2c(I)c(O)c(I)cc12,-28%,x,13µM*
COc1cc(NC(=O)CN2CCN(c3ccccc3)CC2)c(C)cc1[N+](=O)[O-],u,9%,-1%
CCCn1c(C)nc2c(NCCCCN(C)C)nc(C)nc21,-10%,x,-3%
CCOc1ccc(/C=N/NC(=S)Nc2c(C)cccc2C)cc1,-1%,1%,-7%
Cc1ccc(S(=O)(=O)N2CCN(Cc3ccccc3Cl)CC2)cc1,2%,x,-2%
Cc1cc(C)cc(N2CCn3c2nc2c3c(=O)n(CCc3ccccc3)c(=O)n2C)c1,u,x,-3%
COc1cccc(Cn2c(=O)n(-c3ccc(Br)cc3F)c(=O)c3sc4ccccc4c32)c1,13µM*,x,-5%
Nc1nc2c(c(=O)[nH]1)N=C(CNc1ccc(C(=O)NC(CCC(=O)O)C(=O)O)cc1)CN2 (stereo not given),-2%,x,-2%
COC(=O)c1ccc(C(=O)NC(=S)Nc2nc3c(s2)CC(C)CC3)cc1 (stereo not given),6%,-1%,-3%
Cc1ccc2onc(CC(=O)N3CCN(c4ccc(F)cc4)CC3)c2c1,25µM*,x,28µM*
Cc1ccc(Cl)cc1N1CCN(C(=O)CCC(=O)Nc2ccc3nc(N4CCC(C)CC4)cc(C)c3c2)CC1,9%,x,-2%
Nc1c(-c2nc(-c3ccc4c(c3)OCO4)cs2)c2ccccn2c1C(=O)c1ccccc1,4µM*,x,-3%
COc1ccc(-c2cc(=O)oc3cc(O)ccc23)cc1,x,3%,x
O=C(CCc1ccccc1)N1CCc2c([nH]c3ccccc23)C1c1ccc(Cl)cc1 (stereo not given),u,x,2%
Cc1ccc(OCCSCc2nc3ccccc3[nH]2)cc1,-9%,-89%,-20%
Cc1nn(-c2ccccc2)c(N2CCCC2)c1/C=N/NC(=S)Nc1cc(C(F)(F)F)ccc1Cl,10µM*,13%,-4%
CCCCOc1ccc(S(=O)(=O)Nc2ccc(-c3ccc(N4CCCCCC4)nn3)cc2)cc1,-24%,x,-4%
CCOC(=O)c1ccc(NC(=O)c2ccc3c(c2)c(C)c(C)n3Cc2ccc(F)cc2)cc1,7.9µM*,x,1%
SMILES,Cruzain noTriton,NS1 function inh,Cruzain inh Det
CCCCCn1c(CCNC(=O)CCC)nc2ccccc21,-5%,-12%,-21%
COc1ccc2c(c1)C1C=CCC1C(c1cc3c(cc1Br)OCO3)N2 (stereo not given),25µM*,14%,-4%
O=C(c1cc(Br)ccc1O)c1cc(Br)ccc1O,8%,-36%,2%
COCCNc1nc2c(S(=O)(=O)c3ccccc3)nnn2c2ccc(Cl)cc12,9%,x,0%
COc1ccccc1C1CC(c2cccs2)=NN1C(=O)CCC(=O)O (stereo not given),x,4%,x
CCOc1ccc(-c2nnc(SCC(=O)Nc3cccc(C#N)c3)o2)cc1,25µM*,x,25µM*
Cc1ccc2c(c1)c1c3n2CCN(C=O)C3CCC1 (stereo not given),x,-9%,x
N#Cc1ccc(OC(=O)c2ccc(N=C(N)N)cc2)cc1,-1%,0%,1%
NCCCCC(NC(CCc1ccccc1)C(=O)O)C(=O)N1CCCC1C(=O)O (stereo not given),7%,x,1%
O=C(Nc1ccc(CN2CCOCC2)cc1)c1cccc(-c2cc3ccccc3oc2=O)c1,x,2%,x
O=C(CCC1CCCC1)N1CCc2c([nH]c3ccccc23)C1c1ccc(Cl)cc1 (stereo not given),7.9µM*,x,4%
CCc1nn(CC(=O)NCC(C)c2ccccc2)c(=O)c2cc3c(OC)cccc3n12 (stereo not given),12%,x,0%
N=C1S/C(=C\c2ccccc2)C(=O)N1c1ccc(F)cc1,25µM*,-5%,3%
COc1ccc(-c2csc(-c3c(N)c(C(=O)c4ccccc4)n4ccccc34)n2)cc1OC,-12%,x,-3%
c1ccc(Cn2nnc3c(Nc4ccc5c(c4)OCO5)nc(C4CC4)nc32)cc1,16µM*,11%,-2%

# Source: PubChem
